Compound activity (PubChem BioAssay)
Most compounds without a hit are left out; they make up all but 5.3% or so of the library.
HIF activator = HIF pathway transcriptional activation | U2OS HRE-luciferase reporter, luminescence; normalized: DMSO 0%, desferrioxamine 100% | activation, % at 7.5 µM (by protocol) | 300,000 tested, 0.32% active | AID 1910;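 active = mean activation of at least 10% of the iron chelator positive control signal, with at least half of replicates also reaching 10%; inconclusive = mean and replicate majority disagree about reaching 10%; inactive = mean and most replicates under 10%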
SUMO Mot1 rescue = SUMOylation pathway inhibition by Mot1-301 growth rescue; growth rescue, % at 18.8 µM; 320,000 tested, 1% active; S. cerevisiae Mot1-301 growth rescue, ATP luminescence, 38.5C; percent above DMSO median, 100 means doubled;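 active = every valid replicate shows activation above 250% relative to neutral control wells; inactive = the rest, any valid replicate at or below 250%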;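 also: OY570 slx delta 5 strain wells were the positive control but not used for scaling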
ALR inh = human ALR oxidase inhibition via reduced H2O2; inhibition, % (concentration not given with the values); 290,000 tested, 3.8% active; AID 485317; purified ALR, DTT oxidation, H2O2 HRP-luminol luminescence;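 active = mean replicate inhibition above about 79%, with every replicate also reaching it, limit read from the data; inconclusive = only one of the two criteria met; inactive = mean below limit and not every replicate reaching it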
PfM18AAP inh-1 = blocks P. falciparum M18 aspartyl aminopeptidase; recombinant PfM18AAP, H-Glu-NHMec fluorogenic cleavage; inhibition, % at 7.35 µM; 290,000 tested, 1.2% active; AID 1822;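 active = inhibition above the campaign mean inhibition over all tested compounds plus 3 SD, cut at about 28% in these data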;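 also: 0% = plate median of test compound wells and 100% = 2 mM ZnCl2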
PfM18AAP inh-2 = confirmation of Plasmodium falciparum M18 aspartyl aminopeptidase inhibitors. shares compounds with PfM18AAP inh-1. recombinant PfM18AAP, H-Glu-NHMec fluorogenic cleavage. inhibition, % at 7.35 µM. 2,400 tested, 28% active;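 active = mean inhibition over replicate wells above the hit cutoff set for the earlier primary screen, cut at about 29% in these data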;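 also: 0% = median of test compound wells and 100% = 2 mM ZnCl2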
CTSL1 confirm = counter-screen for PFM18AAP inhibitors: confirmation of human cathepsin L inhibitors | shares compounds with PfM18AAP inh-1 | purified cathepsin L1, Z-Leu-Arg-MCA fluorescence | inhibition, % at 5.96 µM | 2,400 tested, under 10 active;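 active = average inhibition across replicates above the hit cutoff set in the earlier primary screen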;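 also: 0% = median of test compound wells and 100% = Z-Phe-Ala-diazomethylketone 1 µM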
Target sequence (P07711 whole entry, looked up): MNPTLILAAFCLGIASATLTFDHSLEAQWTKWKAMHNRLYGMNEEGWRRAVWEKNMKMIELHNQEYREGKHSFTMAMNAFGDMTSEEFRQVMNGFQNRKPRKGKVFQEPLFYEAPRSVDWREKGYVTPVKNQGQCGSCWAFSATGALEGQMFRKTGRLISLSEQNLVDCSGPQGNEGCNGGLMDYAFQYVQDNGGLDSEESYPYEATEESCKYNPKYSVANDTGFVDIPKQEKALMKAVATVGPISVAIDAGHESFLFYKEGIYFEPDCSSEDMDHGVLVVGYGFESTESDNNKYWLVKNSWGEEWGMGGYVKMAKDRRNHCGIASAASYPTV
* = called active by the depositor; ? = inconclusive; . = no result given.

SMILES	HIF activator	SUMO Mot1 rescue	ALR inh	PfM18AAP inh-1	PfM18AAP inh-2	CTSL1 confirm
O=C1CCCCN1CCC(=O)N1CCCC(Nc2ccc(F)c(F)c2)C1 (stereo not given)	-1.0	135.0	21.3	-1.9	.	.
CCc1ccc(N2CSC3=C(C#N)C(c4cccs4)CC(=O)N3C2)cc1 (stereo not given)	0.8	25.8	5.0	44.4*	-5.5	1.0
COc1cc(/C=N/Nc2ccccc2C(F)(F)F)ccc1O	1.9	-0.2	12.4	39.4*	-13.5	-0.1
CCOC(=O)c1sc(=S)n(CC)c1NC(=O)CC	-0.4	-13.0	6.4	-2.3	.	.
CCc1nnc(N/N=C/c2ccc(-c3ccc([N+](=O)[O-])cc3)o2)n1N	0.0	-9.7	-17.1	42.8*	-36.0	-2.9
CN(C(=O)c1ccccc1Cl)c1ccccc1C(=O)NCCc1ccccc1	-0.4	262.2	4.4	-3.8	.	.
CCOC(=O)c1c(-c2ccc(C)o2)csc1NC(=O)CSc1ncn[nH]1	-0.5	-7.8	1.4	60.5*	25.5	1.5
Cc1cc(C)nc(NNC2=CC(=[N+]3CCCC3)CCC2)n1	-0.2	6.8	46.9	56.9*	45.3*	2.7
CC(=O)c1cccc(N=c2scc(-c3ccc(S(=O)(=O)N4CCOCC4)cc3)n2CCO)c1	0.9	10.8	3.6	50.5*	-35.5	0.4
O=C(N/N=C/c1ccc(OCc2ccccc2)cc1)c1cc[n+](Cc2ccccc2)cc1	-2.6	2.7	-21.5	6.6	.	.
Oc1ccc(/C=N/Nc2cccc(Cl)n2)c(O)c1	7.0	-2.2	.	58.1*	57.3*	7.2
O=c1c(-n2cncn2)c[nH]n1-c1cccc(Cl)n1	0.0	-5.9	19.0	67.2*	-13.6	-7.0
COc1ccc(C2=NO[C@@H]3[C@@H]4C[C@@H]([C@H]5C(=O)N(C)C(=O)[C@@H]45)[C@H]23)c(OC)c1	-0.3	-1.3	-1.2	3.1	.	.
CCCn1c(Nc2ccccc2C)nc2ccccc21	3.1	11.1	.	-3.2	.	.
O=C1c2ccccc2NC(c2ccccc2)N1/N=C/c1ccccc1 (stereo not given)	1.5	-19.5	3.9	-6.8	.	.
Cc1cccc(C(=O)Nc2ccc(C(=O)N/N=C/c3ccc(C)o3)cc2)c1	0.8	-6.1	0.0	41.8*	-31.3	3.0
COc1ccc(CCNC(=O)C2CCCN(c3ncnc4c3nc3n4CCCCC3)C2)c(OC)c1 (stereo not given)	-0.6	0.3	-1.9	-8.7	.	.
O=C(CNS(=O)(=O)c1ccccc1)NNC(=O)C(Cl)Cl	-0.6	1.2	-0.4	50.2*	27.0	9.4
O=c1c2ccccc2cnn1Cc1n[nH]c(=S)n1-c1ccc(Cl)cc1	-0.6	.	?	34.9*	4.9	-8.3
Clc1cc(Cl)cc(Nc2ncn[nH]2)c1	0.2	-6.1	.	44.7*	36.0*	-3.5
Cc1nnc(N/N=C\c2ccc(-c3ccccc3[N+](=O)[O-])o2)n1N	0.1	8.4	-18.5	43.2*	-19.2	0.3
COc1ccc(C2=CC(=O)C=CC2=O)cc1	1.1	-21.8	.	56.4*	61.8*	-3.1
CC(C)C(c1nnnn1CCc1ccccc1)N1CCSCC1 (stereo not given)	-0.4	6.9	.	6.3	.	.
Cc1snc(SCC(=O)c2ccc([N+](=O)[O-])cc2)c1C#N	.	.	.	44.6*	-22.0	5.5
Cc1ccc(OCC(=O)Nn2cnnc2)c(Br)c1	-0.2	-3.7	-4.2	66.2*	56.6*	4.5
SMILES	HIF activator	SUMO Mot1 rescue	ALR inh	PfM18AAP inh-1	PfM18AAP inh-2	CTSL1 confirm
CCC(C)n1ncn(-c2ccc(N3CCN(c4ccc(O)cc4)CC3)cc2)c1=O (stereo not given)	-0.1	103.5	.	33.7*	-22.1	-4.8
O=C(CSc1nc(=O)n(CCCN2CCOCC2)c2c1CCC2)Nc1ccc(F)cc1F	-1.3	-8.4	-9.8	.	.	.
COc1ccc(-c2nnn(CC(=O)NCCc3ccc(OC)c(OC)c3)n2)cc1	-0.5	.	-14.6	-5.0	.	.
NS(=O)(=O)c1ccc(NC(=S)N2CCC(Cc3ccccc3)CC2)cc1	2.2	-11.0	0.5	36.8*	-19.1	-4.0
COc1cccc2c(N/N=C/c3ccc(O)c(O)c3)cc(C)nc12	1.5	5.3	98.7*	56.1*	31.6*	-0.9
O=C(c1cc(F)c(F)cc1Cl)N1CCN(c2ncccn2)CC1	0.6	0.8	-12.2	3.3	.	.
O=C(CC(=O)Nc1ccc(Cl)cc1)N/N=C\c1cccc(F)c1	-0.8	322.5	1.7	2.1	.	.
Cc1ccc(C(=O)NCc2ccccn2)cc1S(=O)(=O)N1CCOCC1	.	15.3	-5.7	.	.	.
NC(=O)c1c(NC(NC(=O)c2ccco2)C(=O)c2ccc(Cl)cc2)sc2c1CCCC2 (stereo not given)	0.4	-3.1	-1.7	38.2*	-22.0	0.7
